# Laboratory results published in PubChem BioAssay AID485298 (National Center for Advancing Translational Sciences (NCATS), 2010).
# Values joined by “and” are separate entries in the source; they are usually repeats but may differ in a detail not shown here. Equal values may be shown once. About 740 (0.23%) of roughly 320,000 compounds were called active. Roughly 2% stayed inconclusive and do not appear here. The call rests on the fitted dose curve; in most records, active means well fitted activation curve with a large enough effect; inconclusive means small, poorly fitted or top-dose-only effect; inactive means no such curve, though single readings can be large or run the other way. The sample as a whole holds a higher share of actives than the screen did. Where a structure was tested more than once in an assay, its records may differ in their call.
# Assay: qHTS Assay for Small Molecule Inhibitors of Mitochondrial Division or Activators of Mitochondrial Fusion; further: nearly all actives have a fitted effect of over 45% in size; on growth rescue (activation): % of control where 0% means no effect
# Settings: S. cerevisiae fusion-defective mutant growth rescue, CellTiterGlo 48 h; series mostly up to 46.1 µM; growth rescue (activation): at the top concentration
# Source text: NIH Chemical Genomics Center [NCGC] NIH Molecular Libraries Probe Production centers Network [MLPCN] MLPCN Grant: MH081279-01 Assay Submitter (PI): Jodi M. Nunnari NCGC Assay Overview: The budding yeast S. cerevisiae is a powerful system to study mitochondrial fusion. Unlike other organisms, yeast cells without functional mitochondrial DNA (mtDNA) can be propagated and studied as long as they maintain a mitochondrial compartment and are provided with a fermentable carbon source. When mitochondrial fusion is blocked in yeast, mitochondrial tubules rapidly fragment and division continues unopposed. Under conditions where fusion is compromised in mammalian cells, nearly identical changes in mitochondrial structure have been observed. Thus, these findings indicate that steady state mitochondrial structure in cells is a characteristic and specific indicator of fusion activity. Mounting evidence has pointed to a connection between mitochondrial dynamics and apoptosis in mammalian cells. These studies indicate that in mammalian cells mitochondrial dynamics are more integrated into cellular processes than in yeast cells and have evolved not only to distribute the organelle but also to aid in the regulation of cellular homeostasis. Mitochondrial fusion proteins attenuate apoptosis by inhibiting the release of cytochrome c from mitochondria, in part by controlling cristae structures. Thus, small molecules that inhibit mitochondrial […] may promote apoptosis and potentially act as novel chemotherapeutics and stimulation of apoptosis has become an attractive target of anti-cancer therapies. To identify inhibitors of mitochondrial division, we exploit the growth phenotypes of mitochondrial fusion-defective mutants. The temperature sensitive fusion alleles, such as fzo1-1 and mgm1-5, cause mitochondrial membranes to fragment in cells under non-permissive conditions and cells lose mtDNA, and are unable to grow in the presence of non-fermentable carbon source glycerol. Inhibiting mitochondrial division rescues growth. We have developed and optimized a luminescence cell viability assay in 1536 well format for the identification of inhibitors in the yeast mitochondrial fusion-defective assay.
# The yeast glycerol stocks where kindly supplied by the laboratory of Dr. Jodi Nunnari, University of California, Davis. All yeast glycerol stock solutions were stored in single use aliquots at -80C. The CellTiterGlo luminescence reagent, containing luciferase and luciferin, were purchased from Promega, and the reagents were stored according to manufacturer's instructions. The Buffer components for the YPEG yeast growth medium were purchased from Sigma-Aldrich (St. Louis, MO). YPEG growth medium: 1% (w/v) yeast extract, 2% (w/v) Bacto-peptone, 3% Ethanol, 3% glycerol, 0.4mM Tryptophan, 0.36mM Adenine. qHTS Assay Protocol: 1.#Dispense 2.5 ul yeast growth medium per 1536 well plate. 2.#Transfer 23 nl per well of compound to plate. 3.#Dispense 2.5 ul yeast solution at appropriate seeding density per well. 4.#Incubate for 48 hours at 37C. 5.#Dispense 5 ul of CellTiterGlow solution per well. 6.#Incubate at ambient for 10 minutes. 7.#Read using bio-luminescence protocol on Viewlux.
# Potency means the concentration at half of the fitted maximal effect.
SMILES,growth rescue (activation),Potency
Nc1c(C(=O)OCC(=O)Nc2ccc(OC(F)F)cc2)[nH]c(=O)[nH]c1=O,-0.106% (inactive),–
CCCC(C)NC(=O)C1CCN(C(=O)C2CC(=O)N(c3ccc(C)cc3)C2)CC1 (stereo not drawn),-4.72% (inactive),–
Oc1cc2c(cc1O)CN(C(=S)NCCc1ccc(Cl)cc1)CCC2,–,inactive and 18.4 µM (active)
Cc1csc(OCC(=O)Nc2ccc(C)c(C)c2)n1,5.43% (inactive),–
COc1cc2ccccc2cc1C(=O)Nc1ccccc1C,1.86% (inactive),–
COc1cc(C2NC(=O)NC(c3ccccc3)=C2C(C)=O)c(Br)cc1OCC(N)=O (stereo not drawn),2.71% (inactive),–
COc1cccc(/C=C2\Sc3ccc(C(=O)NCC4CCCO4)cc3N(C)C2=O)c1 (stereo not drawn),–,17.8 µM (active)
COc1ccc(CCNC(=O)CN2C(=O)CCSc3ccccc32)c(OC)c1,-10.5% (inactive),–
COc1ccccc1CN1CCCC(N2CCN(c3ccc(F)cc3)CC2)C1 (stereo not drawn),-2.15% (inactive),–
CCC1=Nc2cc(C(=O)NCCN3CCCC3)ccc2Sc2ccc(C)cc21,-11.8% (inactive),–
NC(N)=Nc1nc2ccc(Br)cc2c(=O)[nH]1,3.53% (inactive),–
CC(=O)/C(C)=N/O,–,20.6 µM (active)
O=C(c1ccc(S(=O)(=O)c2ccccc2)cc1)N1CCCCCC1,0.467% (inactive),–
Cc1cccc2cc3c(N)c(C(=O)N4CCCc5ccccc54)sc3nc12,–,17.8 µM (active)
O=C(NCCCCCCCCCNC(=O)C(F)(F)F)C(F)(F)F,3.56% (inactive),–
Cc1nnnn1/C(=C\c1ccccc1)C(=O)OCC(=O)N1CC2(C)CC1CC(C)(C)C2 (stereo not drawn),-8.27% (inactive),–
CCCCCc1ccc(-c2ccc(C(=O)O)cc2)nc1,–,15.8 µM (active)
O=C(NCCc1ccc(Cl)cc1)c1cccc(N2CCCC2=O)c1,-2.8% (inactive),–
CCC(C)(C)n1nnnc1C(c1cccs1)N1CCN(c2nc3ccccc3s2)CC1 (stereo not drawn),–,10 µM (active)
O=C(Nc1cccc(-c2nc3ccccc3o2)c1)c1cccc(Br)c1,1.19% (inactive),–
CN(C)c1ccc(C(CNC(=O)c2ccc(F)cc2)c2c[nH]c3ccccc23)cc1 (stereo not drawn),–,15.8 µM (active)
COc1ccc(NS(=O)(=O)c2ccc(C)c(C(=O)N(C)Cc3ccc(OC)cc3OC)c2)cc1,3.44% (inactive),–
CC1CCN(c2ccc(-c3ccc(NC(=O)c4ccco4)cc3)nn2)CC1,13.5% (inactive),–
CN(C)/C=C1/Nc2ccccc2C1=O,-0.406% (inactive),–
CCOc1ccc(/C(O)=C2\C(=O)C(=O)N(c3ccc(OC)cc3)C2c2ccccc2[N+](=O)[O-])cc1 (stereo not drawn),-5.38% (inactive),–
CCOC(=O)c1ccc(-c2ccc(/C=C(\C#N)C(=O)Nc3ccc(C)cc3)o2)cc1,-0.293% (inactive),–

SMILES,growth rescue (activation),Potency
C=CCNC(=O)CCCC(=O)NCC=C,1.64% (inactive),–
O=C(NCc1cccnc1)Nc1cccc(NC(=O)NCc2cccnc2)c1F,-4.47% (inactive),–
CC(=O)OCCOCn1cnn2c(=O)c(Br)c(C)nc12,-1.24% (inactive),–
C=C(C)C1CC=C(C)/C(=N\NC(=O)CNc2ccccc2OC)C1 (stereo not drawn),24.6% (inactive),–
COc1ccc(CCNC(=S)N2CCN(S(=O)(=O)c3ccc(Cl)cc3)CC2)cc1,-0.0364% (inactive),–
O=S(=O)(NC1CCN(S(=O)(=O)c2ccc3c(c2)OCCO3)CC1)c1c(F)cccc1F,11.2% (inactive),–
COc1ccc([C@H]2CC(=O)C=C(c3ccc(CO)cc3)C2)cc1,10.6% (inactive),–
O=C(N/C(=C\c1ccc([N+](=O)[O-])cc1)C(=O)N1CCCCC1)c1ccco1,5.8% (inactive),–
O=C1c2cccc3cccc(c23)C(=O)N1CCCCCc1n[nH]c(=S)o1,7.17% (inactive),–
CCc1nccn1CCC(=O)N1CCCC(N2CCN(c3ccccc3F)CC2)C1 (stereo not drawn),-10.1% (inactive),–
Cc1ccsc1/C=C1\SC(N2CCOCC2)=NC1=O,1.79% (inactive),–
Cc1ccc(NC(=O)CSc2sc3c(O)cc(=O)[nH]c3c2C#N)cc1C,-6.97% (inactive),–
CCCC[C@]12Cc3cc(OC)c(OC)cc3C(O1)C1=C(CC3(CCCCC3)OC1=O)O2,-0.167% [at 9.22 µM] (inactive),–
O=C(/C=C/c1ccccc1)Oc1coc(CSc2ncccn2)cc1=O,0.25% (inactive),–
O=C(CCCCCN1C(=O)c2cccc3cccc(c23)C1=O)NCc1ccco1,-12.7% (inactive),–
O=C(C(NS(=O)(=O)c1cccc2nsnc12)c1ccccc1)N1CCN(c2ccccc2)CC1 (stereo not drawn),–,17.8 µM (active)
O=c1c(Cl)c(NCc2ccc(F)cc2Cl)cnn1C12CC3CC(CC(C3)C1)C2,3.54% (inactive),–
CN(c1ccccc1)S(=O)(=O)c1cc(C(=O)OCC(=O)N2CCN(C(=O)c3ccco3)CC2)ccc1Cl,5.81% (inactive),–
CC(C)(C)Cc1nnc(NC(=O)c2cc(-c3ccccc3)nc3ccccc23)s1,4.92% (inactive),–
Cn1c2cc(B(O)O)sc2c2cnn(Cc3ccccc3F)c(=O)c21,-0.837% (inactive),–
CCCCCc1ccc(-c2cn(Cc3ccc4ccccc4c3)nn2)cc1,1.57% (inactive),–
COc1ccc(Cl)cc1NS(=O)(=O)c1cccc(C(=O)NC2CCC(O)CC2)c1 (stereo not drawn),-6.5% (inactive),–
O=C(COC(=O)c1ccccc1)c1ccc2c(c1)OCCO2,6.73% (inactive),–
CC(=O)c1cccc(NC(=O)C2CCCN2S(=O)(=O)c2cccc3nsnc23)c1 (stereo not drawn),-1.28% (inactive),–
COCCCNC(=O)c1ccc(CNS(=O)(=O)c2ccc(NC(C)=O)cc2)cc1,–,0.631 µM (active)
Clc1ccc(C2[C@H]3CN(CC4CCCCC4)[C@H](c4ccccc4)C34CC2(c2cccnc2)C4)cn1 (stereo partly drawn),4.84% (inactive),–

SMILES,growth rescue (activation),Potency
CC1CCCCC1NC(=O)CO/N=C/c1ccc(OC(F)F)cc1 (stereo not drawn),-0.219% (inactive),–
CN(c1ccccc1)S(=O)(=O)c1cc(C(=O)Nc2nc3ccccc3[nH]2)ccc1Cl,–,12.6 µM (active)
CCN(C(=O)CN1CCN(Cc2ccccc2)CC1)c1c(N)n(Cc2ccccc2)c(=O)[nH]c1=O,-42.3% (inactive),–
CCC(=O)c1ccc(OCC(=O)Nc2ccc(N3CCCCC3)cc2)cc1,0.121% (inactive),–
CC(=O)Nc1ccc(S(=O)(=O)NCCc2ccccc2)cc1,-2.71% (inactive),–
O=C(NCC(c1ccco1)S(=O)(=O)c1cccs1)c1ccc(F)cc1 (stereo not drawn),-1.33% (inactive),–
CCCC1=Nc2cc(C(=O)NCCN3CCCC3)ccc2Sc2ccccc21,-5.25% (inactive),–
COc1ccc(Nc2nc(-c3cccnc3)nc3ccccc23)cn1,12.2% (inactive),–
CC(C)Nc1ncnc2c1nnn2Cc1ccccc1,2.53% (inactive),–
Cn1ncc2c(Nc3cccc4ccccc34)ncnc21,2.67% (inactive),–
CN(C)CCN=c1cc(-c2ccccc2)oc2ccc(Cl)cc12,-3.04% (inactive),–
O=C(COC(=O)c1ccccc1NC(=O)c1ccco1)Nc1ccc2c(c1)OC(F)(F)O2,-3.36% (inactive),–
CC1CN/C(=C\C(=O)c2ccc(Br)cc2)C(=O)N1 (stereo not drawn),–,12.6 µM (active)
COc1ccc(C2CC(=O)Nc3c2c(=O)nc2c(C)cccn32)cc1OC (stereo not drawn),-1.37% (inactive),–
O=C(Nc1ncc2c(n1)CC(c1ccco1)CC2=O)c1ccc(Cl)cc1 (stereo not drawn),6.99% (inactive),–
CCCC1=Nc2cc(C(=O)NCc3ccco3)ccc2Sc2ccccc21,–,31.6 µM (active)
CCc1ccc(N(C(=O)c2csnn2)C(C(=O)NC2CCCCC2)c2cccnc2)cc1 (stereo not drawn),12% (inactive),–
c1n[nH]c(NCc2ccc3c(c2)OCO3)n1,-5.05% (inactive),–
O=C(CCNC(=O)c1ccccc1)Nc1nc2ccccc2s1,-3.72% (inactive),–
COc1ccc(C(=O)N2CC3(C)CC2CC(C)(C)C3)cc1OC (stereo not drawn),2.86% (inactive),–
CC1CCN(C(=O)c2ccc(CSc3ccc(Cl)cc3)cc2)CC1,19.4% (inactive),–
Cc1c(C(=O)N2CCCc3ccccc32)sc2nc(-c3ccccc3)cn12,8.21% (inactive),–
COc1ccc([C@H]2CC(=O)C=C(c3ccc(C)cc3)C2)cc1,25.8% (inactive),–
O=C(CNC(=O)c1ccc(F)cc1)c1ccccc1,-3.34% (inactive),–
CCOC(=O)N1CCN(C(=O)COC(=O)c2cccc(S(C)(=O)=O)c2)CC1,1.09% (inactive),–
Cc1ccc(N2CCN(C3=NC(=O)/C(=C\c4cccs4)S3)CC2)cc1,–,22.4 µM (active)

SMILES,growth rescue (activation),Potency
Cc1cc(NC(=O)Nc2c[nH]c(=O)[nH]c2=O)ccc1Br,0.148% (inactive),–
COC(=O)c1c(C(=O)OC)c2n(c1C)CCS2,-0.353% (inactive),–
COc1ccccc1NC(=O)c1cc(S(=O)(=O)NCCc2ccccc2)ccc1F,-4.24% (inactive),–
COc1ccccc1N(C)S(=O)(=O)c1ccc(C(=O)NC2CCCCCC2)cc1,-3.35% (inactive),–
CC1(C)Cc2ccccc2/C(=C/C(=O)c2ccccc2)N1,0.576% (inactive),–
COc1cc(OC)c(C(=O)Nc2ccccc2-c2ccccc2)cc1OC,–,15.8 µM (active)
CCCN1C(=O)C(O)(CC(=O)c2ccc(CC)cc2)c2cc(Br)ccc21 (stereo not drawn),0.908% (inactive),–
CCc1ccc(Nc2ncc3c(n2)CC(c2ccco2)CC3=O)cc1 (stereo not drawn),–,11.2 µM (active)
CCCN1CCN(C(=O)Cn2ncc3ccccc32)CC1,-6.24% (inactive),–
O=C(c1ccc(C(F)(F)F)cc1)C1CCCN(C(=O)c2csnn2)C1 (stereo not drawn),2.59% (inactive),–
O=S(=O)(Nc1ccc2nc(N3CCOCC3)sc2c1)c1ccccc1,9.86% (inactive),–
O=C(NC1CCCC1)C(c1ccco1)N(C(=O)c1ccco1)c1ccc(F)cc1 (stereo not drawn),0.928% (inactive),–
CCOC(=O)C1=C(c2ccccc2)NC(=O)NC1c1cc(OC)c(OC)cc1OC (stereo not drawn),5.15% (inactive),–
COCCNC(=S)N/N=C/c1c(C)[nH]c2ccccc12,-4.82% (inactive),–
COc1ccc(-n2c(SCC(=O)Nc3ccc(Cl)c(C)c3)nc3n[nH]c(C)c3c2=N)cc1,1.03% (inactive),–
O=C(c1ccc(CSc2ccccc2)cc1)N1CCCCCC1,–,10 µM (active)
CC1CC2C3CCC4=CC(=O)C=C[C@]4(C)[C@@]3(F)[C@@H](O)C[C@]2(C)[C@@]1(O)C(=O)CO (stereo partly drawn),-2.79% (inactive),–
CCOc1ccccc1NC(=O)CCn1cnnn1,-0.407% (inactive),–
CCOC(=O)C(=CNNc1ccsc1C(=O)OC)C(=O)OCC,-8.56% (inactive),–
COc1ccc(OCCNS(=O)(=O)Cc2ccccc2)cc1,-4.23% (inactive),–
CC1(C)C/C(=C(/C#N)C(N)=O)CCO1,-4.67% (inactive),–
COc1cc2c(cc1OC)/C(=C/C(=O)c1ccc(NC(C)=O)cc1)NCC2,4.41% (inactive),–
CN(C)C(=O)c1ccc2c(c1)C1C3CCC(C3)C1C(c1ccccc1)N2 (stereo not drawn),–,12.6 µM (active)
COc1cc(OC)cc(C(=O)N[C@H](C(=O)Nc2nc3ccccc3[nH]2)C(C)C)c1,-2.45% (inactive),–
CCC(C)C(NC(=O)C1CCC(=O)N1C(=O)OCc1ccccc1)C(=O)NC(C(=O)N1CCCC1C(N)=O)C(C)CC (stereo not drawn),2.2% (inactive),–
